A selection: hits, their analogues and other compounds. The true share with any hit is near 2.2%.
Abeta yeast res: A-beta toxicity reversal in yeast. hit rate 0.063% among 410,000. Potency, µM (highest dose often 46.1 µM), hits mostly activators. yeast expressing A-beta42, growth rescue, OD600, 48 h; response scale: 0% DMSO, 100% iron-clioquinol control; also: nearly all actives have a fitted effect of over 55% in size
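Growth rescue measured by 600 nm absorbance after 48 h yeast culture at 30 C with compound. Values normalized between DMSO and an equimolar ferric chloride plus clioquinol control.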
Mito fusion yeast: inhibitors of mitochondrial division or activators of mitochondrial fusion; S. cerevisiae fusion-defective mutant growth rescue, CellTiterGlo 48 h; Potency, µM (titrated, usually from 46.1 µM), without a hit: at the highest dose growth rescue (activation), hits mostly activators; hit rate 0.23% among 320,000; AID 485298; also: % of control where 0% means no effect; nearly all actives have a fitted effect of over 45% in size
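Growth-rescue viability read-out: after 48 h at the non-permissive 37C in glycerol/ethanol YPEG, yeast mitochondrial fusion mutants are measured by CellTiterGlo luminescence; compounds (23 nl pinned per well) restoring growth score as division inhibitors or fusion activators.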
TDP43 rescue: rescues yeast growth from TDP-43 toxicity | TDP-43 expressing yeast growth rescue, BacTiter-Glo, 24 h | Potency, µM (doses to about 46.1 µM), inactives show at the highest dose growth rescue (activation), usual class: activators | hit rate 1.8% among 410,000; also: % of control where 0% means no effect; nearly all actives have a fitted effect of over 50% in size
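Readout is BacTiter-Glo luminescence of cell growth, so inhibitors register as activators. TDP-43-expressing yeast at OD600=0.02 in galactose medium, after raffinose pregrowth to mid-log, were incubated with compound for 24 hr at 30 deg C.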
aSyn yeast inh: inhibitors of alpha-synuclein toxicity in yeast; hit rate 0.14% among 370,000; AID 652106; Yeast expressing alpha-synuclein, growth rescue, BacTiter-Glo, 24 h; Potency, µM (highest dose often 46.1 µM), for the others: top-dose growth rescue (activation), most hits filed as activators; also: % of control where 0% means no effect; nearly all actives have a fitted effect of over 65% in size
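Screening used galactose-induced yeast with toxic alpha-synuclein levels, exposed to compound for 24 hr at 30 deg C. Cell growth, read with BacTiter-Glo luminescence, gave the measured signal.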
FUS suppressor: rescues growth of FUS-expressing yeast. S. cerevisiae FUS-expressing, growth rescue, OD600, 24 h. Potency, µM (series often up to 76.6 µM), most hits filed as activators. hit rate 0.24% among 390,000. AID 1347120;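 also: plate controls were DMSO vehicle for no effect and reference control for full effect; nearly all actives have a fitted effect of over 55% in size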
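Absorbance at 600 nm, taken 24hr after compound addition, measured rescue of FUS-yeast growth at 30C. Induction used 2% galactose with seeding at OD 0.005. Controls: CP55940 from 92uM final, DMSO only.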
ERG Ets-DNA blk: ERG Ets/DNA interaction inhibition. P11308. fluorescence polarization, His-ERG Ets domain / labelled DNA. AID 624246. hit rate 0.028% among 370,000. Potency, µM (titrated, usually from 76.9 µM), inactives show at the top dose FP activity, negative = inhibition, actives largely listed as inhibitors; active = well fitted inhibition curve with a large enough effect in the polarisation, with a control signal flat; inconclusive = small, poorly fitted or top-dose-only effect, or effect the other way, or a change in a side signal; inactive = no such curve, though single readings can be large or run the other way; the % refers to the polarisation;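 also: polarization taken with two DNA probes labelled with fluorescein and Texas red; % of control where 0% means no effect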
Target sequence (P11308 whole entry, looked up, the tested form may be a part): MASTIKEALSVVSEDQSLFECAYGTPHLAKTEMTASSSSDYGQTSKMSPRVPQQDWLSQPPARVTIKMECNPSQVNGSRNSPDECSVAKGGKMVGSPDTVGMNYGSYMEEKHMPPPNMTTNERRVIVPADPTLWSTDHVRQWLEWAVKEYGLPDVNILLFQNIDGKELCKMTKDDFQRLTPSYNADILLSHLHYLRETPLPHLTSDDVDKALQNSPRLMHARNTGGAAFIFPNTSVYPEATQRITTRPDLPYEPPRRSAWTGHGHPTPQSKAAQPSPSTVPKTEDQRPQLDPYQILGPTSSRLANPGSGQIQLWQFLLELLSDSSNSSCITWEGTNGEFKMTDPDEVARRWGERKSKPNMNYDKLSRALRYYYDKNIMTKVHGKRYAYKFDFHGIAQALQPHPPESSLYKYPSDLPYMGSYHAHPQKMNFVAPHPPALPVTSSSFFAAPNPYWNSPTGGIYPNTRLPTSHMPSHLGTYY
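His-tagged ERG Ets domain (1 uM in the protein solution; 300mM KCl, 50mM Tris-HCl, 1mM EDTA, 1mM DTT, pH 7.5) received compound, then a probe mix of 5 nM fluorescein-DNA and 100nM Texas-615-DNA. Fluorescence polarization was read for both dyes.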
Numbers without * were called inactive; i = inactive; ? = inconclusive; · = no result given; [ ] = remark or other dose. Unless noted, calls follow the shape of the dose curve; as a rule, active = well fitted curve in the direction sought with a large enough effect; inconclusive = small, poorly fitted or top-dose-only effect, or another doubt; inactive = no such curve, though single readings can be large; an effect the other way counts as inactive or inconclusive. Potency is read from the fitted curve at half-maximal effect.

SMILES | Abeta yeast res | Mito fusion yeast | TDP43 rescue | aSyn yeast inh | FUS suppressor | ERG Ets-DNA blk
COc1ccc(NC(=O)c2ccco2)cc1NC(=O)c1ccc(C)cc1 | i | 15% | ? | 11% | i | -12%
Cc1nn(CC(=O)c2ccc(Cl)s2)c(C)c1[N+](=O)[O-] | i | 13% | 29% | 19% | 18µM* | 52%
COc1ccc(-c2nc3scc(CCNS(=O)(=O)c4ccccc4F)n3n2)cc1 | i | · | 22µM* | · | i | 4%
O=C(CSCC(=O)N1CCCCC1)Nc1nc(-c2ccccc2)c(-c2ccccc2)s1 | i | 26% | ? | -2% | 18µM* | 8%
O=C1C=C(c2ccc(F)c(Cl)c2)C[C@@H](c2ccc(F)cc2)C1 | i | ? | ? | 7% | i | -6%
CCOC(=O)c1c(-c2ccc(C)cc2)csc1NC(=O)CCN1CC(C)OC(C)C1 (configuration not stated) | i | 13µM* | 0% | 9% | · | -9%
O=C(/C=C/c1ccc(F)cc1)NC(=S)NNC(=O)[C@H]1C[C@@H]1c1ccccc1 | ? | -11% | 6.3µM* | 10µM* | i | -5%
COc1ccc(C(=O)NC(=S)Nc2ccccc2N2CCCCC2)cc1[N+](=O)[O-] | ? | 15% | 16µM* | -1% | ? | -7%
COCCNc1cc(N)c([N+](=O)[O-])cc1[N+](=O)[O-] | i | 4% | 11µM* | 5% | i | -11%
Clc1cccc(C2=NC(c3cccs3)=Nc3ccc(Br)cc3N2)c1 | i | · | 7% | · | i | 13%
CCOc1cccc(NC(=O)C2CC(=O)N(C)C(=Nc3ccc(OC)cc3)S2)c1 (configuration not stated) | i | · | 22% | 5% | i | 7%
CCOCCCn1c(SCC(=O)Nc2ccccc2OC)nc2c(oc3ccccc32)c1=O | i | · | 22µM* | · | ? | -3%
CC(=O)C(Cl)C(=O)Nc1ccccc1 (configuration not stated) | i | -2% | 3.5µM* | -31% | i | -2%
COc1cnc(-c2ccccn2)nc1Sc1ccc(Cl)cc1 | ? | -8% | 14µM* | -6% | i | 0%
O=C(Nc1ccc(C(F)(F)F)cc1)C1CCCN(c2cnccn2)C1 (configuration not stated) | i | · | 9% | · | i | -3%
Cc1ccc(OCCSc2nnc(-c3cccs3)n2C)cc1 | i | 0% | 13µM* | 6% | i | -7%
O=C(CSC1=NS(=O)(=O)c2ccccc21)Nc1ccccc1 | i | -2% | 35µM* | ? | i | 0%
N#Cc1ccc(OCc2cccc(S(=O)(=O)N3CCOCC3)c2)cc1 | i | 4% | ? | 21% | i | -3%
Cc1cccc(NC(=O)Cn2cnc3ccc(S(=O)(=O)N4CCC(C)CC4)cc3c2=O)n1 | i | 3% | -8% | -8% | 35µM* | 4%
S=C(NCCc1ccccc1)NCc1cccc(Cl)c1 | 16µM* | -5% | 23% | 4% | i | 3%
COc1ccc(N2CCN(CNC(=O)c3ccccc3)CC2)cc1 | i | -3% | 11% | -2% | i | 4%
CC(C)=CC(=O)O[C@@H]1Cc2cc3ccc(=O)oc3cc2OC1(C)C | i | 9% | 14µM* | 8% | i | 1%
CCCOc1ccc(-c2nc(SC)[nH]c(=O)c2C#N)cc1OC | i | · | 8% | · | i | 0%
O=C(Cn1nc(-c2ccccc2)ccc1=O)NCCc1cccc(F)c1 | · | · | · | · | i | ·
CCOc1ccc(C(=O)NCCc2sc(-c3ccc(OC)c(OC)c3)nc2C)cc1 | i | · | 16µM* | -15% | i | 2%
SMILES | Abeta yeast res | Mito fusion yeast | TDP43 rescue | aSyn yeast inh | FUS suppressor | ERG Ets-DNA blk
COCc1cccc(C2=CC(=O)C[C@H](c3ccc(OC)cc3)C2)c1 | i | 9% | 14µM* | 5% | i | -5%
Cc1cc(C(=O)C(C)Sc2cccc[n+]2[O-])c(C)n1-c1ccc(Cl)cc1 (configuration not stated) | i | 5% | ? | 2.8µM* | i | 6%
Cc1ccc(Sc2ccc(CN3CCCC3)cc2[N+](=O)[O-])cc1 | i | -2% | 0% | 7% | i | -7%
CCCCCCSc1cc(-c2nc3cnccn3c2NCCCC)ccc1OC | i | · | 0% | -64% | ? | 2%
Cc1nn(C)c(C(=O)NC2C3CC4CC(C3)CC2C4)c1Cl (configuration not stated) | i | -53% | 10µM* | 7% | i | -7%
CNC(=O)c1cc2c(ccc3ccccc32)o1 | i | 9% | ? | 11µM* | i | -2%
CCOC(=O)CC[C@@]1(C(=O)OCC)C[C@@H](CC(=O)NCc2ccc(C)o2)C(=O)N2CCCC=C21 | · | · | · | · | i | ·
COc1ccc(Nc2nc(C)c(-c3ccccc3)s2)cc1 | i | -1% | 13µM* | -18% | · | 2%
CNC(=O)c1ccc(-c2sc3nc(N4CCOCC4)c4c(c3c2N)CCCC4)o1 | i | 6% | 22µM* | -8% | 7.1µM* | -10%
CCCN1C(=O)/C(=C/c2ccc(N3CCCC3)c(C)c2)NC1=S | i | -8% | 3.2µM* | -16% | i | ?
Cc1ccc(S(=O)(=O)N(C)CCCN(C)c2nc(-c3cccs3)nc3ccccc23)cc1 | · | · | · | -27% | · | ·
CCOC(=O)c1ccc(NC(=O)c2noc3c2CCCC3)cc1 | i | · | 13% | · | i | 4%
COc1ccc(-n2c(SCC(=O)Nc3ccc(S(=O)(=O)Nc4nccs4)cc3)nnc2-c2cccs2)cc1 | · | · | · | · | i | ·
CC(=O)N1CCCC(C)(C(=O)Nc2ccc3nc(C)ccc3c2)C1 (configuration not stated) | i | · | 13% | -8% | i | ·
COc1ccc(N2CC(NC(=O)COc3ccc4ccccc4c3)CC2=O)cc1OC (configuration not stated) | i | · | 14% | · | i | -11%
Cc1ccc(S(=O)(=O)C(CNS(=O)(=O)c2ccc(F)c(C(F)(F)F)c2)c2ccco2)cc1 (configuration not stated) | i | · | 4µM* | · | i | -3%
CCc1ccccc1NC(=O)C1CCN(C2=NS(=O)(=O)C(c3ccc(C)c(C)c3)=C2C)CC1 | i | · | 17% | · | i | 2%
Cc1nn(Cc2ccccc2Cl)c(C)c1C(=O)NC1=NCCS1 | i | 11% | 14% | -13% | i | -4%
O=[N+]([O-])c1nn(-c2ccc3c(c2)OCCO3)n(O)c1=NCc1ccc(F)cc1 | i | ? | -12% | -22% | · | 19%

Bioassay records (PubChem)
